# Measurements: PubChem BioAssay AID1159580 (chemical genetic matrix, 2015)
# The whole screen tested about 5,500 compounds, of which about 2,000 (36%) were called active. Another 18% or so got no clear call; they are omitted. The list shows a part of the results. A number with no mark means an inactive call. Cut-off read from the data, not from the text of the source: active = normalized growth mostly below about 0.91 (no sharp cut-off); inconclusive = no clear call, values can overlap the other calls; inactive = mostly above about 0.92.
# Assay: chemical genetic growth profiling, strain panel (AID 1159580);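 note: tested at 20 µM; growth read once vehicle control cultures reached saturation at 30 °C; 1 = growth at the plate median or of vehicle wells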
# Details: growth OD
# [1] = S. cerevisiae deletion strains, locus YAL013W, strain DEP1, stronger effect = lower value
# [2] = S. cerevisiae deletion strains, locus YAL040C, strain CLN3, stronger effect = lower value
# [3] = S. cerevisiae deletion strains, locus YDR150W, strain NUM1, stronger effect = lower value
# [4] = S. cerevisiae deletion strains, locus YDR363W, strain ESC2, stronger effect = lower value
# [5] = S. cerevisiae deletion strains, locus YER002W, strain NOP16, stronger effect = lower value
# [6] = S. cerevisiae deletion strains, locus YMR263W, strain SAP30, stronger effect = lower value
# [7] = S. cerevisiae deletion strains, locus YMR307W, strain GAS1, stronger effect = lower value
# [8] = S. cerevisiae deletion strains, locus YNL197C, strain WHI3, stronger effect = lower value
# [9] = S. cerevisiae deletion strains, locus YNL224C, strain SQS1, stronger effect = lower value
# [10] = S. cerevisiae deletion strains, locus YNL322C, strain KRE1, stronger effect = lower value
# [11] = S. cerevisiae deletion strains, locus YOR083W, strain WHI5 (second series), stronger effect = lower value
# [12] = S. cerevisiae deletion strains, locus YBR229C, strain ROT2, stronger effect = lower value
# [13] = S. cerevisiae deletion strains, locus YDL101C, strain DUN1, stronger effect = lower value
# [14] = S. cerevisiae deletion strains, locus YEL061C, strain CIN8, stronger effect = lower value
# [15] = S. cerevisiae deletion strains, locus YGR078C, strain PAC10, stronger effect = lower value
# [16] = S. cerevisiae deletion strains, locus YGR229C, strain SMI1, stronger effect = lower value
# [17] = S. cerevisiae deletion strains, locus YHR030C, strain SLT2, stronger effect = lower value
# [18] = S. cerevisiae deletion strains, locus YHR087W, strain rtc3, stronger effect = lower value
# [19] = S. cerevisiae deletion strains, locus YJL187C, strain SWE1, stronger effect = lower value
# [20] = S. cerevisiae deletion strains, locus YJR043C, strain POL32, stronger effect = lower value
# [21] = S. cerevisiae deletion strains, locus YJR075W, strain HOC1, stronger effect = lower value
# [22] = S. cerevisiae deletion strains, locus YLR039C, strain RIC1, stronger effect = lower value
# [23] = S. cerevisiae deletion strains, locus YLR058C, strain SHM2 (second series), stronger effect = lower value
# [24] = S. cerevisiae deletion strains, locus YLR085C, strain ARP6, stronger effect = lower value
# [25] = S. cerevisiae deletion strains, locus YLR262C, strain YPT6, stronger effect = lower value
# [26] = S. cerevisiae deletion strains, locus YML094W, strain GIM5, stronger effect = lower value
# [27] = S. cerevisiae deletion strains, locus YMR219W, strain ESC1, stronger effect = lower value
# [28] = S. cerevisiae deletion strains, locus YNL153C, strain GIM3, stronger effect = lower value
# [29] = S. cerevisiae deletion strains, locus YNL298W, strain CLA4 (second series), stronger effect = lower value
# [30] = S. cerevisiae deletion strains, locus YNR030W, strain Alg12, stronger effect = lower value
# [31] = S. cerevisiae deletion strains, locus YPL055C, strain LGE1, stronger effect = lower value
# [32] = S. cerevisiae deletion strains, locus YPL241C, strain CIN2, stronger effect = lower value
# [33] = S. cerevisiae deletion strains, locus YPR135W, strain CTF4, stronger effect = lower value
# [34] = S. cerevisiae strains, strain wild type, stronger effect = lower value
smiles,measurement,setting,value
c1cc(CN2CCCCC2)cc(OCCCNc2nc3ccccc3s2)c1,normalized growth,[1],1
same,normalized growth,[2],0.908
same,normalized growth,"S. cerevisiae deletion strains, locus YCL061C, strain MRC1 (second series), stronger effect = lower value",1.01
same,normalized growth,[3],1.02
same,normalized growth,[4],0.997
same,normalized growth,[5],0.936
same,normalized growth,[6],1.01
same,normalized growth,[7],1.01
same,normalized growth,[8],1.04
same,normalized growth,[9],1.06
same,normalized growth,[10],0.992
same,normalized growth,[11],1.03
COc1cccc(NC(N)=S)c1,normalized growth,[1],1.02
same,normalized growth,[12],1.01
same,normalized growth,[13],1.02
same,normalized growth,[3],0.992
same,normalized growth,[14],1.01
same,normalized growth,[15],1.01
same,normalized growth,[16],0.993
same,normalized growth,[17],1.08
same,normalized growth,[18],0.997
same,normalized growth,[19],1.01
same,normalized growth,[20],1.01
same,normalized growth,[21],0.991
same,normalized growth,"S. cerevisiae deletion strains, locus YKL190W, strain CNB1, stronger effect = lower value",0.985
same,normalized growth,[22],1.03
same,normalized growth,[23],1.03
same,normalized growth,[24],1.02
same,normalized growth,[25],1.05
same,normalized growth,[26],1
same,normalized growth,[27],1.01
same,normalized growth,[6],1.01
same,normalized growth,[28],0.998
same,normalized growth,[29],1.03
same,normalized growth,[10],0.995
same,normalized growth,[30],1.01
same,normalized growth,"S. cerevisiae deletion strains, locus YOL006C, strain TOP1, stronger effect = lower value",1.05
same,normalized growth,[31],0.984
same,normalized growth,[32],0.964
same,normalized growth,[33],1.12
same,normalized growth,[34],0.993
COc1cccc(Nc2nc3ccccc3s2)c1,normalized growth,[1],0.728 (active)
same,normalized growth,[12],0.709 (active)
same,normalized growth,[13],0.724 (active)
same,normalized growth,[3],0.877
same,normalized growth,[14],0.533 (active)
same,normalized growth,[15],0.827 (active)
same,normalized growth,[17],0.112 (active)
same,normalized growth,[18],0.688 (active)
same,normalized growth,[19],0.682 (active)
same,normalized growth,[20],0.856 (active)
same,normalized growth,[21],0.711 (active)
same,normalized growth,[22],0.163 (active)
same,normalized growth,[23],0.914 (active)
same,normalized growth,[24],0.138 (active)
same,normalized growth,[25],0.187 (active)
same,normalized growth,[26],0.66 (active)
same,normalized growth,[27],0.804 (active)
same,normalized growth,[6],0.795 (active)
same,normalized growth,[7],0.208 (active)
same,normalized growth,[28],0.799 (active)
same,normalized growth,[29],0.421 (active)
same,normalized growth,[10],0.943 (active)
same,normalized growth,[30],0.575 (active)
same,normalized growth,[31],0.548 (active)
same,normalized growth,[32],0.485 (active)
same,normalized growth,[33],0.264 (active)
same,normalized growth,[34],0.598 (active)
COc1cccc(C(=O)NCCN2CCN(c3ccc(Cl)cc3)CC2)c1,normalized growth,[2],0.992
same,normalized growth,[3],1.01
same,normalized growth,[4],1.01
same,normalized growth,[5],1.02
same,normalized growth,[15],1.01
same,normalized growth,[16],1
same,normalized growth,[7],1.01
same,normalized growth,[28],1.01
same,normalized growth,"S. cerevisiae deletion strains, locus YNL175C, strain NOP13, stronger effect = lower value",1.03
same,normalized growth,[8],1.01
same,normalized growth,[9],1.03
same,normalized growth,[11],1.03
same,normalized growth,[32],1.01
